Source: PubChem BioAssay (Tox21)
Active and inactive are the calls of the source. Unless noted, calls follow the shape of the dose curve; as a rule, active = well fitted curve in the direction sought with a large enough effect in the repeat runs; inconclusive = weak or mixed curves; inactive = no such curve, though single readings can be large; an effect the other way counts as inactive or inconclusive.

What was measured:
[1] = qHTS assay to identify small molecule antagonists of the thyroid receptor (TR) signaling pathway - cell viability counter screen (AID 743064); also: nearly all actives have a fitted effect of over 50% in size; also: potency is read from the fitted curve at half-maximal effect
Outline: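 Same-well viability check: GH3.TRE-Luc cells stimulated with 1 nM T3 alongside test compound for 23.5 h, followed by CellTiter-Fluor fluorescence.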

[2] = tested on: thyroid hormone receptor (rat, GH3 cells); assay: qHTS assay to identify small molecule agonists of the thyroid receptor (TR) signaling pathway (AID 743066; calls by dose curve)
[3] = molecular target: Estrogen receptor (Homo sapiens) (UniProt P03372); assay: qHTS assay to identify small molecule antagonists of the estrogen receptor alpha (ER-alpha) signaling pathway (AID 743069; active = well fitted curve in the direction sought with a large enough effect in the signal ratio in the repeat runs, not every such curve was filed as active; inconclusive = weak or mixed curves, or effect the other way; inactive = no such curve, though single readings can be large or run the other way; the % refers to the signal ratio; also: potency is read from the fitted curve at half-maximal effect)
Outline: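 Fluorescence intensity from a beta-lactamase FRET substrate served as the read-out. Cells: HEK293 with stably integrated ER-alpha-UAS-bla reporter. Agonist 17beta-estradiol was co-added with compounds; incubation 18 hr at 37C, substrate 2 hr at room temperature.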

[4] = qHTS assay to identify small molecule antagonists of the estrogen receptor alpha (ER-alpha) signaling pathway - cell viability counter screen (AID 743074; calls by dose curve; also: nearly all actives have a fitted effect of over 45% in size; also: potency is read from the fitted curve at half-maximal effect)
[5] = molecular target: Estrogen receptor (Homo sapiens) (UniProt P03372); assay: qHTS assay to identify small molecule agonists of the estrogen receptor alpha (ER-alpha) signaling pathway (AID 743075; calls by dose curve; also: potency is read from the fitted curve at half-maximal effect)
[6] = molecular target: Estrogen receptor (Homo sapiens) (UniProt P03372); assay: qHTS assay to identify small molecule agonists of the estrogen receptor alpha (ER-alpha) signaling pathway using the BG1 cell line (AID 743079); conditions: BG1Luc4E2 cells, ERE-luciferase agonist, 22 h; activation: at 70.3 µM (top of the series); also: nearly all actives have a fitted effect of over 20% in size; also: potency is read from the fitted curve at half-maximal effect
[7] = qHTS assay to identify small molecule antagonists of the estrogen receptor alpha (ER-alpha) signaling pathway using the BG1 cell line (AID 743080; calls by dose curve;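 also: BG1 cells stimulated with 17beta-estradiol alongside compound; nearly all actives have a fitted effect of over 25% in size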; also: potency is read from the fitted curve at half-maximal effect)
Outline: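 BG1-Luc-4E2 cells (endogenous full-length ER-alpha, 4xERE luciferase) hormone-starved 5 days in charcoal-stripped FBS, plated 4,000/well for 24 h, then compound plus 17beta-estradiol for 21.5 h at 37 C; ONE-Glo luminescence read.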

[8] = qHTS assay to identify small molecule antagonists of the estrogen receptor alpha (ER-alpha) signaling pathway using the BG1 cell line - cell viability counter screen (AID 743081);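 also: compound given together with 17beta-estradiol as the ER stimulus; nearly all actives have a fitted effect of over 45% in size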; also: potency is read from the fitted curve at half-maximal effect
Aromatase (Homo sapiens) = Aromatase (Homo sapiens) (UniProt P11511); assay: qHTS assay to identify aromatase inhibitors (AID 743083); also: nearly all actives have a fitted effect of over 55% in size; also: potency is read from the fitted curve at half-maximal effect
[9] = qHTS assay to identify small molecule antagonists of the thyroid receptor (TR) signaling pathway (AID 743065); also: nearly all actives have a fitted effect of over 55% in size; also: potency is read from the fitted curve at half-maximal effect
Outline: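 Antagonism measured as loss of luciferase signal in GH3 cells stably carrying a TRE-luciferase reporter, co-treated with compound and T3 (1 nM final) for 23.5 h at 37 C. Viability was read in the same well by CellTiter-Fluor.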

Measured: Potency

Chain of Aromatase (Homo sapiens) (P11511 whole entry, looked up): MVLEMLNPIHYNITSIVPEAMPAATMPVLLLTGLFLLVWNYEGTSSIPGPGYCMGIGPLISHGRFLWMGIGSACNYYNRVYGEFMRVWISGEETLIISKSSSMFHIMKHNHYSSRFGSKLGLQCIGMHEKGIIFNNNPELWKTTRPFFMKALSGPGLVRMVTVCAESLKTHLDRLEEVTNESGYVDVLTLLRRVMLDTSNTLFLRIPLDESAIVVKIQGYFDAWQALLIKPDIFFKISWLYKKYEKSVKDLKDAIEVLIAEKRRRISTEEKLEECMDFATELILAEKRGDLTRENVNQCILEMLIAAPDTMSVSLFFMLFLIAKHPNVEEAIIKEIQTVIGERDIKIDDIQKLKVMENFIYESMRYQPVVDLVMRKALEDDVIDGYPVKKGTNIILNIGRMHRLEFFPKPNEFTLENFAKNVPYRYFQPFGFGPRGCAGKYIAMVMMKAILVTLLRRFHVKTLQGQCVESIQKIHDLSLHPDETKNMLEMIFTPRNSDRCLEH
Chain of Estrogen receptor (Homo sapiens) (P03372 whole entry, looked up): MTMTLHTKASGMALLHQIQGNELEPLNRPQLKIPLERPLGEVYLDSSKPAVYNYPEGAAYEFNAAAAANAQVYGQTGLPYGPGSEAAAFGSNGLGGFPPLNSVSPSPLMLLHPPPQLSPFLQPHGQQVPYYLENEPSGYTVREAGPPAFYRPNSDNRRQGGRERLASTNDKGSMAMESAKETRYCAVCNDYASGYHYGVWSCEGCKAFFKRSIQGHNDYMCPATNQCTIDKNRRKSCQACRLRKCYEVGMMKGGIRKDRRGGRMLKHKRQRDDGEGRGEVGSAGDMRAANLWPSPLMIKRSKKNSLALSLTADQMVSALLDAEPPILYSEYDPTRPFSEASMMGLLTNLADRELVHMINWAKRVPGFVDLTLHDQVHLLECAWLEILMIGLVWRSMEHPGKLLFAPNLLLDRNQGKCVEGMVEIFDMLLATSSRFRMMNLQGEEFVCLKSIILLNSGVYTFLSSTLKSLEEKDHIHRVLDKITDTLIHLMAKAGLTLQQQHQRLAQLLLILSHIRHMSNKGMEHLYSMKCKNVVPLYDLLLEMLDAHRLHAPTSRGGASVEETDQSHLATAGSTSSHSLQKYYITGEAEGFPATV

N#CCc1ccc(Cl)cc1Cl
not listed: [9]
inactive: all other assays above

C[C@@H]1CC(=O)NN=C1c1ccc(NN=C(C#N)C#N)cc1
active: [1] 15 µM | [9] 13.3 µM | [8] 23.7 µM | Aromatase (Homo sapiens) 29.8 µM
inactive: [3] | [4] | [5] | [7]

O=C1Cc2ccccc2N1c1c(Cl)cccc1Cl
active: [5] 43.6 µM [inconclusive] | [6] 10.9 µM | [7] 68.6 µM
not listed: [3] | [9]
inactive: all other assays above

CC[N+](CC)(CCNC(=O)C(=O)NCC[N+](CC)(CC)Cc1ccccc1Cl)Cc1ccccc1Cl
not listed: [6] | [9]
inactive: all other assays above

CC(C)(O)c1ccc(CNC(=O)c2cccnc2Oc2ccc3nonc3c2)cc1
not listed: [3] | [6] | [9]
inactive: all other assays above

O[C@@H]1CO[C@H]2[C@@H]1OC[C@@H]2O
not listed: [9]
inactive: all other assays above

CCOc1ccc(Cc2nccc3cc(OCC)c(OCC)cc23)cc1OCC
active: [7] 11.4 µM
inactive: [1] | [2] | [4] | [5] | Aromatase (Homo sapiens)

CCCCCCCCC(CCCCCC)C(=O)O (stereo not given)
inactive: [1] | [2] | [4] | [8]

CCCCC(CC)COP(=O)(O)O (stereo not given)
active: [3] 39.6 µM [inconclusive]
not listed: [9]
inactive: all other assays above

COC(=O)C1=C(C)NC(C)=C(C(=O)O[C@@H]2CCCN(Cc3ccccc3)C2)[C@@H]1c1cccc([N+](=O)[O-])c1
inactive: [4] | [5] | [6] | [7]
active: [1] 26.6 µM | [9] 11.9 µM | [3] 26.8 µM [inhibitor] | Aromatase (Homo sapiens) 29.8 µM

c1ccc2c(c1)CCc1ccccc1N2
inactive: [1] | [9] | [2] | [8] | Aromatase (Homo sapiens)

Cc1cccc(N(C)C(=S)Oc2ccc3c(c2)CCC3)c1
inactive: [1] | [2] | [4] | [5] | [6] | Aromatase (Homo sapiens)

C[C@@H]1CN(CCCn2c3ccccc3c3ccccc32)C[C@H](C)N1
inactive: [8]
active: [1] 10.6 µM | [9] 8.41 µM

O=C1c2ccccc2C(=O)c2c(O)c(O)cc(O)c21
inactive: [2] | [3] | [4] | [5] | Aromatase (Homo sapiens)
active: [1] 54.5 µM

CCC(C)COC(=O)CC(C)C (stereo not given)
not listed: [7] | [9]
inactive: all other assays above

CN1CCCC(CC2c3ccccc3Sc3ccccc32)C1 (stereo not given)
active: [1] 9.02 µM | [9] 7.17 µM
not listed: [2] | [7]
inactive: all other assays above

c1ccc(C[n+]2cccc3ccccc32)cc1
active: [3] 49 µM [inconclusive]
inactive: [1] | [2] | [4] | [5] | Aromatase (Homo sapiens)

COc1cc(C(=O)NCCCCCC(=O)O)cc(OC)c1OC
not listed: [9]
inactive: all other assays above

OCCN1CCN(CCCN2c3ccccc3Sc3ccc(Cl)cc32)CC1
active: [1] 3.59 µM | [9] 5.07 µM
not listed: [2]
inactive: all other assays above

O=C(Cn1ccnc1[N+](=O)[O-])NCCO
not listed: [4] | [7] | [9]
inactive: all other assays above

CC1(CN2CCC(n3c(=O)[nH]c4ccccc43)CC2)OCc2ccccc2-n2cccc21 (stereo not given)
active: [1] 29.8 µM | [9] 26.6 µM | [7] 29.8 µM
inactive: [4] | [5] | [8]

O=[N+]([O-])c1cc(C2CCCCC2)c(O)c([N+](=O)[O-])c1
inactive: [5]
active: [1] 9.66 µM | [9] 3.85 µM | [3] 6.15 µM [inconclusive] | [8] 6.09 µM | Aromatase (Homo sapiens) 17.2 µM

CC(=O)NC1(c2cccc(F)c2)CCN(CC[C@@]2(c3ccc(Cl)c(Cl)c3)CN(c3ccccc3)C(=O)CO2)CC1
active: [1] 7.72 µM | [9] 10.9 µM | [4] 39 µM | [7] 54.6 µM
inactive: [5]

CC(=O)N/N=C/c1ccc([N+](=O)[O-])o1
inactive: [3] | [4] | [5] | [8]
active: [1] 18.8 µM | [9] 16.8 µM

Cc1c(C)c2c(c(C)c1OC(=O)CCC(=O)OCCO)CC[C@@](C)(CCC[C@H](C)CCC[C@H](C)CCCC(C)C)O2
inactive: [5] | [6] | [8]
active: [1] 11.9 µM | [9] 23.7 µM | [3] 9.52 µM [inconclusive]

C1C[C@@H]2[C@H]3CC[C@H](C3)[C@@H]2C1
not listed: [7] | [9]
inactive: all other assays above

CC(C)Nc1cccnc1N1CCN(C(=O)c2cc3cc(NS(C)(=O)=O)ccc3[nH]2)CC1
not listed: [9]
inactive: all other assays above

Cc1cc(C)c(N)cc1C
not listed: [7] | Aromatase (Homo sapiens) | [9]
inactive: all other assays above

C[C@@H](O[C@H]1OCCN(Cc2n[nH]c(=O)[nH]2)[C@H]1c1ccc(F)cc1)c1cc(C(F)(F)F)cc(C(F)(F)F)c1
active: [1] 13.3 µM | [9] 10.6 µM | Aromatase (Homo sapiens) 29.8 µM
inactive: [8]
